Assay results published in PubChem BioAssay (Tox21).
Records with an inconclusive call do not appear. A call without a number means that no potency is given here. Unmarked numbers belong to inactive results. Active and inactive are the calls of the source. The call rests on the fitted dose curve; in most records, active means well fitted curve in the direction sought with a large enough effect in the repeat runs; inconclusive means weak or mixed curves; inactive means no such curve, though single readings can be large; an effect the other way counts as inactive or inconclusive.

Legend:
[1] = qHTS RealTime-Glo MT Cell Viability Assay in HepG2 cells - 8 hour (AID 1224873); details: RealTime-Glo luminescence; series mostly up to 76.8 µM; further: nearly all actives have a fitted effect of over 55% in size
Method in brief: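 Real-time viability: cells seeded at 600 per well together with NanoLuc and cell-permeant prosubstrate, compounds added after 5 h incubation. Luminescence tracked at 0, 8, 16, 24, 32 and 40 h of exposure.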

[2] = qHTS RealTime-Glo MT Cell Viability Assay in HEK293 cells - 40 hour (AID 1224874); details: RealTime-Glo luminescence; max response: hits give low values; further: nearly all actives have a fitted effect of over 50% in size
Method in brief: (§1)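 Measured as luminescence from the same continuously cultured HEK293 wells at successive time points (0, 8, 16, 24, 32, 40 h) after compound addition. Reagent present from seeding; dosing at 5 h; incubation 37 C.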

[3] = A CellTox Green Cytotoxicity Assay to monitor cytotoxicity in HEK293 cells - 24 hour (AID 1224875); details: CellTox Green fluorescence; series mostly up to 76.8 µM; further: nearly all actives have a fitted effect of over 45% in size
Method in brief: (§2)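 Homogeneous no-lysis format: HEK293 cell suspension mixed with CellTox Green reagent, seeded, incubated 5 h at 37 C/5% CO2, then dosed by pintool with compound in DMSO.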

[4] = A CellTox Green Cytotoxicity Assay to monitor cytotoxicity in HepG2 cells - 16 hour (AID 1224876); details: CellTox Green fluorescence; series mostly up to 76.8 µM; further: nearly all actives have a fitted effect of over 45% in size; further: potency means the concentration at half of the fitted maximal effect
Method in brief: (§3)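 Fluorescent DNA-binding dye, 600 HepG2 cells/well, 5 h preincubation then compound in DMSO; same plates read at 0–40 h, 37 C.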

[5] = qHTS RealTime-Glo MT Cell Viability Assay in HepG2 cells - 32 hour (AID 1224877); details: RealTime-Glo luminescence; series mostly up to 76.8 µM; further: nearly all actives have a fitted effect of over 55% in size
Method in brief: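 Cells + NanoLuc/prosubstrate dispensed (600 cells/well) → 5 h at 37 C/5% CO2 → compounds in DMSO transferred → 40 h incubation at 37 C, luminescence read at 0, 8, 16, 24, 32, 40 h.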

[6] = A CellTox Green Cytotoxicity Assay to monitor cytotoxicity in HepG2 cells - 24 hour (AID 1224878); details: CellTox Green fluorescence; series mostly up to 76.8 µM; further: nearly all actives have a fitted effect of over 45% in size; further: potency means the concentration at half of the fitted maximal effect
Method in brief: as §3

[7] = A CellTox Green Cytotoxicity Assay to monitor cytotoxicity in HepG2 cells - 40 hour (AID 1224879); details: CellTox Green fluorescence; series mostly up to 76.8 µM; further: nearly all actives have a fitted effect of over 40% in size; further: potency means the concentration at half of the fitted maximal effect
Method in brief: as §3

[8] = qHTS RealTime-Glo MT Cell Viability Assay in HEK293 cells - 0 hour (AID 1224880); details: RealTime-Glo luminescence; series mostly up to 76.8 µM; further: top concentration of the series differs between compounds; nearly all actives have a fitted effect of over 45% in size
Method in brief: as §1

[9] = A CellTox Green Cytotoxicity Assay to monitor cytotoxicity in HEK293 cells - 32 hour (AID 1224881); details: CellTox Green fluorescence; series mostly up to 76.8 µM; further: nearly all actives have a fitted effect of over 40% in size
Method in brief: as §2

[10] = qHTS RealTime-Glo MT Cell Viability Assay in HEK293 cells - 16 hour (AID 1224872); details: RealTime-Glo luminescence; series mostly up to 76.8 µM; further: potency means the concentration at half of the fitted maximal effect; nearly all actives have a fitted effect of over 50% in size
Method in brief: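 Tox21 10K qHTS, HEK293, 600 cells/well, RealTime-Glo reagent co-dispensed with cells; 5 h preincubation, compound by pintool, 37 C, luminescence at 0–40 h.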

Row | SMILES | outcome [1] | max response [2] | Potency [3] | Potency [4] | Potency [5] | Potency [6] | Potency [7] | Potency [8] | Potency [9] | Potency [10]
1 | O=C(Cl)c1ccc(F)c(Cl)c1 | inactive | 35.2% | inactive | inactive | inactive | inactive | inactive | inactive | inactive | 
2 | COc1cccc([C@H](O)C2CCN(CCc3ccc(F)cc3)CC2)c1OC | inactive |  | inactive | inactive | inactive | inactive |  | inactive | inactive | 
3 | CC1=C(C)C(=O)C(C(CCCCCC(=O)O)c2ccccc2)=C(C)C1=O (centres undefined) | inactive | 3.36% | inactive | inactive | inactive |  | inactive | inactive | inactive | 
4 | CCCN(C1CCN(C(=O)C2CCNCC2)CC1)[C@@H]1CCc2ccc(OC)cc2C1 | inactive |  |  |  | inactive |  |  | inactive |  | 
5 | Clc1cc(Cl)c2c(c1)N=C1CCCCCN1C2 | inactive |  | inactive | inactive | inactive |  | inactive |  | inactive | 21.3 µM (active)
6 | Clc1ccccc1-c1nc(-c2ccncc2)no1 | inactive |  | inactive | inactive | inactive | inactive |  | inactive | inactive | 
7 | CC(C)(C)NCC(O)COc1ccc(NC(=O)NC2CCCCC2)cc1 (centres undefined) |  |  | inactive | inactive |  | inactive | inactive |  | inactive | 
8 | C[C@H](CN1CCCC1)C(=O)c1ccc(C(F)(F)F)cc1 | inactive |  |  | 21.3 µM (active) |  | 21.3 µM (active) | 21.3 µM (active) |  |  | 
9 | N#Cc1ccc(CC(=O)c2cccc(C(F)(F)F)c2)cc1 | inactive |  | inactive | inactive | inactive | inactive | inactive | inactive | inactive | 
10 | CCn1nc(Cc2ccccc2)cc1C1CCN(C[C@H]2C[C@H](N(C)[C@@H](C(=O)O)C(C)C)C[C@@H]2c2cccc(F)c2)CC1 | inactive |  | inactive | inactive | inactive | inactive |  | inactive | inactive | 
11 | C[C@]12CCC(=O)C=C1[C@@H]1C[C@@H]1[C@H]1[C@@H]3[C@@H]4C[C@@H]4[C@@]4(CCC(=O)O4)[C@@]3(C)CC[C@@H]12 | inactive |  | inactive | inactive | inactive | inactive | inactive | inactive | inactive | 
12 | S=c1[nH][nH]c(=S)s1 | inactive |  | inactive | inactive | inactive | inactive | inactive | inactive | inactive | 
13 | SCCOCCOCCS | inactive | -3.19% | inactive | inactive | inactive | inactive | inactive |  | inactive | 
